Source: the supplement of paper PMC7156485

test system: TDF; experiment: H1.0 immunofluorescence intensity relative to DMSO (% of DMSO); higher = stronger H1.0 induction, active = 120 or more; conditions: concentration: 10 µM; 24 h
In short: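 Six fields per well were imaged at ×10 after the cells were fixed in 3.7% formaldehyde and stained with a rabbit anti-H1.0 antibody, an AlexaFluor 647 secondary and DAPI. The HCC1569 and TDF cells had been plated at 800 per well in 384-well plates (RPMI, 10% FBS) and treated in triplicate with compounds at 10 µM for 24 h at 37 °C. The values are the median of replicates of H1.0 nuclear intensity or cell number, as percent of the plate control. Smoothing for positional effects was applied to HCC1569 data.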
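Also: TDF is a line of transformed human dermal fibroblasts of mesenchymal origin.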

H1.0 immunofluorescence intensity, inactive:
O=c1ccc2ccc(O)c(O)c2o1 [Daphnetin] 100
CCNC(=O)N1CCN(CCCC(c2ccc(F)cc2)c2ccc(F)cc2)CC1.Cl [Amperozide hydrochloride] 97
CCCCCC(O)C=CC1C(O)CC(O)C1CCCCCCC(=O)O (centres undefined) [Prostaglandin F1a] 91.9
O=C(O)CC/C=C\C[C@H]1CO[C@@H](c2ccccc2Cl)O[C@H]1c1ccccc1O 95.5
CCCCCC=CCC=CCC=CCC=CCCCC(=O)OC(COCCCCCCCCCCCCCCCC)COP(=O)([O-])OCC[N+](C)(C)C (centres undefined) [Arachidonyl-PAF] 93
CCC(=C(c1ccccc1)c1ccc(OCCN(C)C)cc1)c1ccccc1.O=C(O)CC(O)(CC(=O)O)C(=O)O [Tamoxifen citrate] 115
CC12CCC(=O)C=C1CCC1C2C(O)CC2(C)C1CCC2(O)C(=O)COC(=O)CCC(=O)[O-].[Na+] (centres undefined) [Hydrocortisone 21-hemisuccinate sodium] 82.6
O=C(NCCNCC(O)COc1ccc(O)cc1)N1CCOCC1.O=C(O)C=CC(=O)O (centres undefined) [Xamoterol hemifumarate] 88.7
Cc1[nH]c(=O)c(C#N)cc1-c1ccncc1 [Milrinone] 92.3
CC(=O)NC(CSCC=C(C)CCC=C(C)CCC=C(C)CCC=C(C)C)C(=O)O (centres undefined) 105
Cl.Fc1ccc(C(OCCCc2cnc[nH]2)c2ccc(F)cc2)cc1 88.3
N#CC(=Cc1ccc(O)cc1)C(N)=C(C#N)C#N 95.4
O=C(c1ccc2c(c1)OCCO2)N1CCCCC1 96.7
Nc1sc2c(c1C(=O)c1ccc(Cl)cc1)CCCC2 95
CCCCCC=CCC=CCCCCCCCC(N)=O [Linoleamide] 99.6
NC1CONC1=O [L-Cycloserine] 94.5
O=S(=O)(c1cccc2cnccc12)N1CCCNCC1 88
NC(=O)c1nnn(Cc2cc(Cl)c(C(=O)c3ccc(Cl)cc3)c(Cl)c2)c1N 95.5
Cl.O=c1cc(N2CCOCC2)oc2c(-c3ccccc3)cccc12 [LY-294,002 hydrochloride] 82.5
NC(N)=S [Thiourea] 92.6
CC1(C)SC2C(NC(=O)C(N)c3ccccc3)C(=O)N2C1C(=O)O (centres undefined) [Ampicillin] 90
CCn1cc(C(=O)O)c(=O)c2cc(F)c(N3CCNCC3)nc21 [Enoxacin] 98.8
CC(=O)Oc1ccc(C(c2ccc(OC(C)=O)cc2)c2ccccn2)cc1 [Bisacodyl] 86.4
CC(=O)OCC1=C(C(=O)[O-])N2C(=O)C(NC(=O)Cc3cccs3)C2SC1.[Na+] (centres undefined) [Cephalothin sodium] 89.4
CC(C)=CCC(O)C1=CC(=O)c2c(O)ccc(O)c2C1=O (centres undefined) [Shikonin] 119
O=C1c2c(O)cc(O)cc2O[C@H](c2cc(O)c(O)c(O)c2)[C@H]1O 98.9
COc1cc(-c2oc3cc(O)cc(O)c3c(=O)c2OC2OC(CO)C(O)C(O)C2O)cc(OC)c1O (centres undefined) [Syringetine-3-glucoside] 101
O=C(O)C1CCCNC1 (racemic) 97
CC(C)c1cccc(C(C)C)c1N1C(=O)c2ccc(O)cc2C1=O 119
COC(=O)[C@@H](N)Cc1ccc(O)c(O)c1.Cl [L-3,4-Dihydroxyphenylalanine methyl ester hydrochloride] 94.8
CC1OC(OC2C(Oc3cc(O)c4c(=O)c(O)c(-c5ccc(O)cc5)oc4c3)OC(CO)C(O)C2O)C(O)C(O)C1O (centres undefined) [Kaempferol-7-neohesperidoside] 95.8

H1.0 immunofluorescence intensity, active:
CC1(NCC(O)COc2cccc3[nH]ccc23)CCC(C(C)(C)NC(=O)CBr)CC1 (centres undefined) [Pindobind-5HT1A] 135
N#Cc1c(NC(=O)c2cccc3ccccc23)sc2c1CCCC2 [JNK Inhibitor IX] 163
COc1cc2c(cc1-c1c(C)noc1C)ncc1[nH]c(=O)n([C@H](C)c3ccccn3)c12 138
